# Rows were chosen to be rich in hits. Some 2.4% of all compounds tested hit in one or more screens of this group.
# D2 PAM-1 – positive allosteric modulators of human D2 dopamine receptor; DiscoveRx D2 beta-arrestin cells, luminescence, 90 min; 100% = 57 uM dopamine signal; potentiation, % (concentration not given with the values); AID 624464; P14416; actives 0.23% (n = 360,000); in the data active means potentiation above about 50%; inconclusive means mostly about 30% to 49%
# Target sequence (P14416 whole entry, looked up): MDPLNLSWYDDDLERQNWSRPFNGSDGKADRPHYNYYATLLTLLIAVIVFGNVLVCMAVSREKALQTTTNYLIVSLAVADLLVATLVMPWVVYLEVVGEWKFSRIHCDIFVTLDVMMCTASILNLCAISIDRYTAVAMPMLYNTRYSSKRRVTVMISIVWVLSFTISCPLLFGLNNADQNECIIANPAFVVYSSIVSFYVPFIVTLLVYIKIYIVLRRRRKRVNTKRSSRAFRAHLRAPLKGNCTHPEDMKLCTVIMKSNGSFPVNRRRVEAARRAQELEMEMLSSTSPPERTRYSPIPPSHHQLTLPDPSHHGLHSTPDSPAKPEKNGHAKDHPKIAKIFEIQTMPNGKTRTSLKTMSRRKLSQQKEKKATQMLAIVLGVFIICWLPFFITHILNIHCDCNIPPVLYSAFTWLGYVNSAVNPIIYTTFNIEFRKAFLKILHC
#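 D2 cells co-treated with compound plus 50 nM dopamine (EC20) for 90 min at 37 deg C to detect potentiation. Beta-arrestin recruitment was read as enzyme-fragment luminescence after 1 h at ambient temperature. Full response was set by 57 uM dopamine.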
# D2 PAM-2 – positive allosteric modulators of human D2 dopamine receptor; P14416; actives 0.34% (n = 340,000); potentiation, % at 10 µM; HEK293 T-REx D2, calcium flux, EC20 dopamine potentiation;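 active means potentiation over 3 SD above the plate norm, cut at about 30% in these data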
#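 Cells plated with tetracycline inducer and held overnight at 30 C; calcium dye loaded 30–90 min at room temperature; baseline taken, compound added and read 180 s; EC20 dopamine then added and read 180 s.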
# D2 ag-1 – activates the human D2 dopamine receptor; P14416; DiscoveRx PathHunter D2 beta-arrestin, luminescence, 90 min; 100% = 57 uM dopamine signal; activation, % (test concentration not listed); actives 0.084% (n = 360,000); AID 624465; in the data active means activation above about 40%; inconclusive means between about 15% and that limit
#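 Agonist mode: compounds alone added to overnight-plated D2 PathHunter cells for 90 min at 37 C, with 57 uM final dopamine (EC100) defining full response. Beta-arrestin recruitment detected by chemiluminescent reagent, read after 1 h at ambient temperature.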
# D2 ag-2 – activates the human D2 dopamine receptor; activation, % at 2 µM; AID 485358; actives 0.53% (n = 340,000); HEK293 T-REx D2 cells, calcium flux agonist mode; P14416;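 active means activation over 3 SD above normal in the single-dose calcium agonist read, cut at about 30% in these data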
#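 Tetracycline-induced HEK293 Trex cells with D2 receptor force-coupled to calcium signaling, plated overnight at 30 C and loaded with no-wash calcium dye. Calcium flux read kinetically for 180 s after compound addition; responses flag agonists.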
# D2 antagonist – antagonists of human D2 dopamine receptor | HEK293 TREx D2 cells, calcium flux, dopamine EC80 | inhibition, % at 10 µM | P14416 | actives 2% (n = 340,000); in the data active means inhibition above about 30%; inactive means below that, where a call was filed
#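 Cells plated overnight at 30 C with tetracycline; no-wash calcium dye, 30–90 min RT; 10 s baseline; compound pinned; 180 s read; EC80 dopamine added; another 180 s read.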
# D3 ag – D3 receptor agonism confirmed, beta-arrestin readout; shares compounds with D2 ag-2; DiscoveRx D3 beta-arrestin cells, luminescence, 90 min; Potency, µM (titrated, usually from 76.9 µM), hits mostly activators; actives 4% (n = 2,300); further: nearly all actives have a fitted effect of over 70% in size
# D2 ag-3 – D2 receptor agonism, beta-arrestin counterscreen | actives 5.9% (n = 2,300) | Potency, µM (series often up to 76.9 µM), actives largely listed as activators | DiscoveRx PathHunter D2 beta-arrestin, luminescence, 90 min; response scale: percent relative to full dopamine signal | AID 720507 | shares compounds with D2 ag-2; further: nearly all actives have a fitted effect of over 70% in size
# A number is an active result; – = inactive; ? = inconclusive; · = no result shown; ! = not confirmed by another sample. Unless noted, the call rests on the fitted dose curve; in most records, active means well fitted activation curve with a large enough effect; inconclusive means small, poorly fitted or top-dose-only effect; inactive means flat fitted curve, though single readings scatter.
SMILES,D2 PAM-1,D2 PAM-2,D2 ag-1,D2 ag-2,D2 antagonist,others
N#C/C(N)=C(/N)C#N,–,–,–,–,–,D3 ag=–;D2 ag-3=–
CNC(C)Cc1ccccc1Sc1ccc(O)cc1 (configuration not stated),–,–,–,–,67,
O=C(Nc1ccc2c(c1)OCCO2)c1cccn(Cc2cccc([N+](=O)[O-])c2)c1=O,·,–,·,–,·,
CCC(N)Cc1c[nH]c2ccccc12 (configuration not stated),–,–,–,–,–,D3 ag=–;D2 ag-3=–
CCOc1ccc(CN(CCc2ccc3c(c2)OCO3)Cc2cccc(OC)c2)cc1,·,–,·,·,·,
CN(CCc1nnc(N)s1)[N+](=O)[O-],–,–,–,–,48,
Cc1ccccc1N1CCN(Cc2ccc3c(c2)OCO3)CC1,–,–,–,–,83,D3 ag=–;D2 ag-3=–
Cc1ccc(-n2c(/C=C/c3cc(Br)cs3)nc3ccccc3c2=O)cc1,·,–,·,–,·,
COC(=O)C1=C(c2ccc(C(C)=O)cc2)C[C@@H]2CC[C@H]1N2C,–,–,–,–,–,
CCN(CC)P(=O)(c1n(CC)cc[n+]1CC)N(CC)CC,–,31,–,–,–,
Fc1cccc(CNCCc2c[nH]c3ccccc23)c1,–,–,–,–,–,
CCCCOCCCN1C(C)=CC(=C2C(=O)NC(=S)NC2=O)C=C1C,–,–,–,–,–,D3 ag=–;D2 ag-3=–
c1ccc(C2CC2)c(OCC2=NCCN2)c1,–,–,–,–,47,D3 ag=–;D2 ag-3=–
c1ccc2cc(CC3=NCCN3)ccc2c1,–,–,–,–,–,
COC(=O)C1=C(c2cc3ccccc3s2)C[C@@H]2CC[C@H]1N2C(=O)NC1CC1,–,·,–,·,·,
COC(=O)C1=C(c2ccc(C(C)=O)cc2)C[C@@H]2CC[C@H]1N2C(=O)NC(C)C,–,–,–,–,52,
C1=C(c2c[nH]c3ccccc23)CCNC1,·,–,·,–,42,
Clc1ccc2c(c1)C(c1ccccc1Cl)=NCc1nnc(N3CCN(CCOc4ccccc4)CC3)n1-2,–,–,–,58,65,D3 ag=?;D2 ag-3=–
COc1ccc(CN2CCN(c3ccccc3)CC2)c(C)c1C,–,–,–,63,65,D3 ag=–;D2 ag-3=–
Cc1ccc(S(=O)(=O)N2CCCCC2)cc1NC(=O)CN1CC=C(c2ccccc2)CC1,–,–,–,–,–,
CN1C[C@H](C(=O)N[C@]2(C)O[C@@]3(O)[C@@H]4CCCN4C(=O)[C@H](Cc4ccccc4)N3C2=O)CC2c3cccc4[nH]cc(c34)C[C@H]21 (some centres not stated),–,–,?,81!,88!,D3 ag=–;D2 ag-3=?
Fc1ccc(CNCCc2ccc3c(c2)OCO3)cc1,–,–,–,–,–,
COC(=O)C1=C(c2cc3ccccc3s2)C[C@@H]2CC[C@H]1N2C,–,–,–,–,58,D3 ag=–;D2 ag-3=–
CN(C)P1(N(C)C)=Nc2c(c(N)nn2C)C(c2ccccc2)=N1,–,–,–,–,31,
CC(C)(C)c1cc(C=C(C#N)C#N)cc(C(C)(C)C)c1O,–,–,–,–,–,D3 ag=?;D2 ag-3=–
SMILES,D2 PAM-1,D2 PAM-2,D2 ag-1,D2 ag-2,D2 antagonist,others
Cc1ccsc1C(=O)C1CCCN(Cc2c(C)nn(C(C)C)c2C)C1 (configuration not stated),–,–,–,–,57,
CCN(CC)P(=O)(/C=C(\Cl)c1ccccc1)/C=C(\Cl)c1ccccc1,–,–,–,–,–,D3 ag=–;D2 ag-3=–
O=C(Nc1ccc2c(c1)OCO2)c1cccn(Cc2cccc([N+](=O)[O-])c2)c1=O,·,–,·,–,·,
O=[N+]([O-])c1ccc(NCc2ccc(Cl)cc2)c2ccncc12,–,–,–,–,–,
COc1ccc(OCC(=O)N2CCN(Cc3cccc(OC)c3OC)CC2)cc1,·,–,·,·,·,
NCCc1ccc(O)cc1,–,–,–,51,47,D3 ag=?;D2 ag-3=–
CNC(=S)NC1CC2CCCC(C1)N2CC(C)C (configuration not stated),–,·,–,·,·,
NCC(O)c1cc(O)c(O)cc1F (configuration not stated),–,–,–,67,81,D3 ag=–;D2 ag-3=13µM
CCc1ccc(OCC(=O)N2CCN(CCc3ccccn3)CC2)cc1,·,–,·,–,·,

# Screening data: PubChem BioAssay, National Center for Advancing Translational Sciences (NCATS)
